In all, about 4,500 sequences were measured (“log2 normalized fluorescence”: median about -0.34, highest 2% from about 3.3 on). This is one part of a sample in which the highest values are shown more often than they occur.
Target: MAX:MAX (p21) (human, UniProt P61244-2 1-151)
Assay: protein-binding microarray (anti-MAX antibody); PBM: 15 mM Tris-HCl pH 7.5, 100 mM KCl, 0.075% NP40, 7.5 mM beta-mercaptoethanol, 375 ng/ul BSA, 8 ng/ul poly(dA-dT):(dA-dT), 550 ng complex, 60 min, room tempe; high values mean tight binding
Conditions: protein: recombinant; tags: 6xHis; chain copies: 2; label: 3' end of printed strand (linker) attached to glass slide; dsDNA, one strand shown
Method in brief: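 Binding, given as log2 normalized fluorescence, was measured on a custom Agilent glass array. The array bore ~5000 unique 12-nt sequences spotted in triplicate and converted to double strands by primer extension. It was incubated with 550 ng of human His-tagged MYC:MAX or MAX:MAX dimers from E. coli for 60 min at room temperature in Tris-KCl buffer, pH 7.5, with NP40, BSA and poly(dA-dT) competitor, and bound protein was detected with anti-MAX and secondary antibodies and scanned at 543 nm.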

Chain of MAX:MAX (p21) (P61244 other isoform, or with tags, fused parts or gaps): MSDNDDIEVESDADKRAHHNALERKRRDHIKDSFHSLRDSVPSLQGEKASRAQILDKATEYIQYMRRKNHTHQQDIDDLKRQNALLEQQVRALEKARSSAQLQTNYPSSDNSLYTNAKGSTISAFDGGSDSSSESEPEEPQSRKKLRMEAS

Row | Sequence | binding signal
1 | CCGGCTGACAGAACGTATTAATAGCTAAGATTACTATATCGACG | -0.288 log2 normalized fluorescence
2 | CCGGCTGTCACGTGGTATTAATAGCTAAGATTACTATATCGACG | 3.12 log2 normalized fluorescence
3 | CCGGCTGAACCCTGGTATTAATAGCTAAGATTACTATATCGACG | -0.595 log2 normalized fluorescence
4 | CCGGCTGGCACGTGGTTTTAATAGCTAAGATTACTATATCGACG | 3.33 log2 normalized fluorescence
5 | CCGGCTGCCCCGTGGTATTAATAGCTAAGATTACTATATCGACG | 2.88 log2 normalized fluorescence
6 | CCGGCTGAACAATCGTATTAATAGCTAAGATTACTATATCGACG | -0.744 log2 normalized fluorescence
7 | CCGGCGTATACGTGGTATTAATAGCTAAGATTACTATATCGACG | 1.62 log2 normalized fluorescence
8 | CCGGCTATTACGTGGTATTAATAGCTAAGATTACTATATCGACG | 1.27 log2 normalized fluorescence
9 | CCGGCCGACACGTGCTATTAATAGCTAAGATTACTATATCGACG | 3.18 log2 normalized fluorescence
10 | CCGGCTGGCACGTCGGATTAATAGCTAAGATTACTATATCGACG | 1.33 log2 normalized fluorescence
11 | CCGGCTGACACGTGCTATTAATAGCTAAGATTACTATATCGACG | 3.17 log2 normalized fluorescence
12 | CCGGCTGACACGTTGTCTTAATAGCTAAGATTACTATATCGACG | 3.12 log2 normalized fluorescence
13 | CCGGCTGATCGCACGTATTAATAGCTAAGATTACTATATCGACG | 0.308 log2 normalized fluorescence
14 | CCGGCTGATGTCCAGTATTAATAGCTAAGATTACTATATCGACG | -0.249 log2 normalized fluorescence
15 | CCGGCCGTCACGTGGTATTAATAGCTAAGATTACTATATCGACG | 3.18 log2 normalized fluorescence
16 | CCGGCTGAGGCCATGTATTAATAGCTAAGATTACTATATCGACG | 0.0723 log2 normalized fluorescence
17 | CCGGCTGACTGGATGTATTAATAGCTAAGATTACTATATCGACG | -0.202 log2 normalized fluorescence
18 | CCGGCTGACACGTGTCTTTAATAGCTAAGATTACTATATCGACG | 3.41 log2 normalized fluorescence
19 | CCGGCTTGCACGTGGTATTAATAGCTAAGATTACTATATCGACG | 3.31 log2 normalized fluorescence
20 | CCGGCTTTCACATGGTATTAATAGCTAAGATTACTATATCGACG | 3.34 log2 normalized fluorescence
21 | CCGGCTAATACGTGGTATTAATAGCTAAGATTACTATATCGACG | 1.49 log2 normalized fluorescence
22 | CCGGCAGCCACGTGGTATTAATAGCTAAGATTACTATATCGACG | 3.13 log2 normalized fluorescence
23 | CCGGCTGATGGTAGGTATTAATAGCTAAGATTACTATATCGACG | 0.124 log2 normalized fluorescence
24 | CCGGCCCGCCAAAGCATTTAATAGCTAAGATTACTATATCGACG | 0.154 log2 normalized fluorescence
25 | CCGGCTCACACGTGATATTAATAGCTAAGATTACTATATCGACG | 3.31 log2 normalized fluorescence
26 | CCGGCTGATAGTGGGTATTAATAGCTAAGATTACTATATCGACG | -0.372 log2 normalized fluorescence
27 | CCGGCTGACACGTGCAATTAATAGCTAAGATTACTATATCGACG | 3.47 log2 normalized fluorescence

Row | Sequence | binding signal
28 | CCGGCTGACACGTGTTGTTAATAGCTAAGATTACTATATCGACG | 3.32 log2 normalized fluorescence
29 | CCGGCTGACCATCTGTATTAATAGCTAAGATTACTATATCGACG | 1.1 log2 normalized fluorescence
30 | CCGGCTTGCACTTGGTATTAATAGCTAAGATTACTATATCGACG | 0.423 log2 normalized fluorescence
31 | CCGGCTGATCATATGTATTAATAGCTAAGATTACTATATCGACG | 1.98 log2 normalized fluorescence
32 | CCGGCTTATACGTGATATTAATAGCTAAGATTACTATATCGACG | 0.467 log2 normalized fluorescence
33 | CCGGCTGATTCTCAGTATTAATAGCTAAGATTACTATATCGACG | -0.684 log2 normalized fluorescence
34 | CCGGCTGAGGTGGTGTATTAATAGCTAAGATTACTATATCGACG | -0.0636 log2 normalized fluorescence
35 | CCGGCTGACACGTGGACTTAATAGCTAAGATTACTATATCGACG | 3.07 log2 normalized fluorescence
36 | CCGGCTGATGCCGCGTATTAATAGCTAAGATTACTATATCGACG | 0.00246 log2 normalized fluorescence
37 | CCGGCTTGCACGTGGTTTTAATAGCTAAGATTACTATATCGACG | 3.23 log2 normalized fluorescence
38 | CCGGCAGACACGTGGTGTTAATAGCTAAGATTACTATATCGACG | 3.28 log2 normalized fluorescence
39 | CCGGCTGACACTACGTATTAATAGCTAAGATTACTATATCGACG | -0.11 log2 normalized fluorescence
40 | CCGGCTCGCACGTGGAATTAATAGCTAAGATTACTATATCGACG | 3.31 log2 normalized fluorescence
41 | CCGGCAGACACTTAGTATTAATAGCTAAGATTACTATATCGACG | 0.466 log2 normalized fluorescence
42 | CCGGCCGACACGGCGTATTAATAGCTAAGATTACTATATCGACG | 0.94 log2 normalized fluorescence
43 | CCGGCTGACACGTGATATTAATAGCTAAGATTACTATATCGACG | 3.05 log2 normalized fluorescence
44 | CCGGCGAACATGTGGTATTAATAGCTAAGATTACTATATCGACG | 3.2 log2 normalized fluorescence
45 | CCGGCTGATACATAGTATTAATAGCTAAGATTACTATATCGACG | -0.533 log2 normalized fluorescence
46 | CCGGCTGATCTCACGTATTAATAGCTAAGATTACTATATCGACG | -0.038 log2 normalized fluorescence
47 | CCGGCCGACACGTGGTATTAATAGCTAAGATTACTATATCGACG | 3.12 log2 normalized fluorescence
48 | CCGGCTGACTCACTGTATTAATAGCTAAGATTACTATATCGACG | -0.209 log2 normalized fluorescence
49 | CCGGCTGACCCATGGTTTTAATAGCTAAGATTACTATATCGACG | 2 log2 normalized fluorescence
50 | CCGGCTGAGACACGGTATTAATAGCTAAGATTACTATATCGACG | 0.481 log2 normalized fluorescence
51 | CCGGCTGAAGAGAGGTATTAATAGCTAAGATTACTATATCGACG | -0.631 log2 normalized fluorescence
52 | CCGGCTGACACGTGGATTTAATAGCTAAGATTACTATATCGACG | 3.24 log2 normalized fluorescence
53 | CCGGCCGCGACGTGGTATTAATAGCTAAGATTACTATATCGACG | 2.79 log2 normalized fluorescence
